Data taken from PubChem BioAssay (Tox21).
Inconclusive results are not listed. Active and inactive are the calls of the source. Unless noted, calls come from the whole dose curve; as a rule, active = well fitted curve in the direction sought with a large enough effect in the repeat runs; inconclusive = weak or mixed curves; inactive = no such curve, though single readings can be large; an effect the other way counts as inactive or inconclusive.

What was measured:
[1] = qHTS assay to identify small molecule agonists of the RXR signaling pathway - cell viability counter screen (AID 1159529);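 note: HEK 293T cells carrying an RXR-alpha UAS beta-lactamase reporter; nearly all actives have a fitted effect of over 50% in size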
In short: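 RXR-alpha-UAS-bla HEK 293T cells in medium with 2% charcoal-stripped FBS were preincubated 5 hr, then exposed to compounds for 16 hr at 37 C. Viability was read as CellTiter-Glo luminescence after 30 min at room temperature.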

[2] = qHTS assay to identify small molecule antagonists of the retinoid acid receptor (RAR) signaling pathway - cell viability counter screen (AID 1159551); note: nearly all actives have a fitted effect of over 35% in size
In short: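 C3RL4 cells were seeded overnight at 37 C, then treated with compounds plus 1 uM (final) retinol for 6 h at 37 C. Viability was read as ATP by CellTiter-Glo luminescence after 30 min at room temperature.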

[3] = qHTS assay to identify small molecule antagonists of the retinoic acid receptor (RAR) signaling pathway (AID 1159552; note: nearly all actives have a fitted effect of over 50% in size)
In short: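 RARE-luc C3RL4 cells; cpds + 1 uM (final) retinol, 6 hr, 37 C/5% CO2; luciferase reagent, 30 min RT, luminescence readout. Inhibitors of retinol-driven signal scored.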

[4] = qHTS assay to identify small molecule agonists of the retinoic acid receptor (RAR) signaling pathway (AID 1159553); settings: C3RL4 RARE luciferase reporter, agonist, 6 h; activation: at 73.3 µM (top of the series) unless noted
In short: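 C3RL4 cells carrying a RARE luciferase reporter were plated overnight at 37 C, then exposed to compounds in DMSO for 6 hr at 37 C and 5% CO2. Luminescence was read 30 min after luciferase reagent addition at room temperature.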

[5] = qHTS assay to identify small molecule antagonists of the estrogen related receptor (ERR) signaling pathway from Tox21 library - cell viability counter screen (AID 1224834); note: nearly all actives have a fitted effect of over 30% in size
In short: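 ERR reporter cells were plated 6 h before compound addition, then exposed to test compounds in DMSO for 17.5 h at 37 C. Viability was read as CellTiter-Fluor fluorescence after a 30-minute incubation at 37 C.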

[6] = target: Luciferin 4-monooxygenase (Photinus pyralis) (UniProt P08659); test: qHTS assay to identify small molecule inhibitors of firefly luciferase (AID 1224835); note: nearly all actives have a fitted effect of over 25% in size
In short: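 Quantitative HTS format; KM concentrations of both substrates. Purified P. pyralis FLuc activity quantified from luminescence images.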

[7] = qHTS assay to identify small molecule agonists of the constitutive androstane receptor (CAR) signaling pathway - cell viability counter screen (AID 1224836); note: nearly all actives have a fitted effect of over 45% in size
In short: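 HepG2 cells stably carrying hCAR and a CYP2B6-2.2kb reporter were plated 4 h, then given compounds at 15 concentrations plus PK11195 (final 0.75 uM). After 23 h at 37 C, viability was read by CellTiter-Fluor fluorescence.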

[8] = qHTS assay to identify small molecule antagonists of the constitutive androstane receptor (CAR) signaling pathway - cell viability counter screen (AID 1224837); note: nearly all actives have a fitted effect of over 45% in size
In short: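 HepG2 cells stably expressing hCAR and a CYP2B6-2.2kb reporter were plated and pre-incubated 4 hr at 37 C/5% CO2, then given compounds at 15 concentrations plus 50 nM CITCO (final). After 23 hr, viability was read by CellTiter-Fluor fluorescence.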

[9] = target: Nuclear receptor subfamily 1 group I member 3 (Homo sapiens) (UniProt Q14994); test: qHTS assay to identify small molecule antagonists of the constitutive androstane receptor (CAR) signaling pathway (AID 1224838); note: nearly all actives have a fitted effect of over 40% in size
In short: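 HepG2 cells stably co-transfected with hCAR and a CYP2B6-2.2kb luciferase reporter were seeded 4 h before compound addition at 15 concentrations. Cells were stimulated with 50 nM CITCO (final) for 24 h at 37 C; luciferase luminescence was then read.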

[10] = target: Nuclear receptor subfamily 1 group I member 3 (Homo sapiens) (UniProt Q14994); test: qHTS assay to identify small molecule agonists of the constitutive androstane receptor (CAR) signaling pathway (AID 1224839);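 note: HepG2 cells stably carrying human CAR and a CYP2B6 luciferase reporter; nearly all actives have a fitted effect of over 15% in size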
In short: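 HepG2 cells stably expressing hCAR and a CYP2B6-2.2kb luciferase reporter were treated with compounds at 15 concentrations plus 0.75 uM PK11195 (final) for 24 h at 37 C; luminescence was read after ONE-Glo addition.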

[11] = qHTS assay to identify small molecule antagonists of the estrogen related receptor signaling pathway with the pleiotropic PPARgamma coactivator (PGC) from Tox21 10K library - cell viability counter screen (AID 1224840; active = well fitted cell-killing curve with a large enough effect in the repeat runs, not every such curve was filed as active; note: nearly all actives have a fitted effect of over 40% in size)
In short: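 PGC/ERR cells were seeded at 2,000 cells/well and left 6 hours at 37 C/5% CO2 before pin-tool addition of compounds in DMSO. After 17.5 hours at 37 C, CellTiter-Fluor was added and fluorescence read 30 minutes later.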

[12] = target: Thyrotropin receptor (Homo sapiens) (UniProt P16473); test: qHTS assay to identify small molecule agonists of the thyroid stimulating hormone receptor (TSHR) signaling pathway (AID 1224843; calls by dose curve; note: nearly all actives have a fitted effect of over 45% in size)
In short: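 TSHR-expressing HEK293 cells (800 per well) were exposed to compounds for 30 min at room temperature. cAMP was then detected by HTRF competition with cAMP-d2 and anti-cAMP cryptate, read after 1 h at room temperature. Fifteen concentrations, triplicate.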

[13] = qHTS assay to identify small molecule antagonists of the estrogen related receptor (ERR) signaling pathway - cell viability counter screen (AID 1224818);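 note: viability measured after 17.5 h of compound exposure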
In short: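 ERR reporter cells plated 6 h at 37 C/5% CO2, then compounds in DMSO pin-transferred and incubated 17.5 h at 37 C. Viability read as CellTiter-Fluor fluorescence after 30 min at 37 C.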

[14] = qHTS assay to identify small molecule antagonists of the estrogen related receptor signaling pathway with the pleiotropic PPARgamma coactivator (PGC) cell viability counter screen (AID 1224822)
In short: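 PGC/ERR cells were seeded at 2,000 cells/well, rested 6 h at 37 C/5% CO2, then given compounds in DMSO by pin tool and incubated 17.5 h at 37 C. Viability came from CellTiter-Fluor fluorescence after 30 min.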

[15] = qHTS assay to identify small molecule antagonists of the estrogen related receptor signaling pathway with the pleiotropic PPARgamma coactivator (PGC) from Tox21 10K library (AID 1224841; call rule not given here; note: actives are mostly falling curves and most rising ones were filed inactive; nearly all actives have a fitted effect of over 50% in size)
In short: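 PGC/ERR reporter cells were seeded at 2,000 cells/well and held 6 hours at 37 C/5% CO2 before pin-tool addition of compounds in DMSO. After 18 hours at 37 C, One-Glo was added and luminescence read after 30 minutes at room temperature.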

[16] = qHTS assay to identify small molecule agonists of the estrogen related receptor signaling pathway with the pleiotropic PPARgamma coactivator (PGC) from Tox21 10K library (AID 1224842); note: nearly all actives have a fitted effect of over 15% in size
In short: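 PGC/ERR reporter cells (NTP line) were seeded 2,000 per well, rested 6 h at 37 C/5% CO2, then pin-dosed with compounds in DMSO for 18 h at 37 C; luciferase read by One-Glo luminescence after 30 min at room temperature.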

Measured: Potency

Chain of Luciferin 4-monooxygenase (Photinus pyralis) (P08659 whole entry, looked up): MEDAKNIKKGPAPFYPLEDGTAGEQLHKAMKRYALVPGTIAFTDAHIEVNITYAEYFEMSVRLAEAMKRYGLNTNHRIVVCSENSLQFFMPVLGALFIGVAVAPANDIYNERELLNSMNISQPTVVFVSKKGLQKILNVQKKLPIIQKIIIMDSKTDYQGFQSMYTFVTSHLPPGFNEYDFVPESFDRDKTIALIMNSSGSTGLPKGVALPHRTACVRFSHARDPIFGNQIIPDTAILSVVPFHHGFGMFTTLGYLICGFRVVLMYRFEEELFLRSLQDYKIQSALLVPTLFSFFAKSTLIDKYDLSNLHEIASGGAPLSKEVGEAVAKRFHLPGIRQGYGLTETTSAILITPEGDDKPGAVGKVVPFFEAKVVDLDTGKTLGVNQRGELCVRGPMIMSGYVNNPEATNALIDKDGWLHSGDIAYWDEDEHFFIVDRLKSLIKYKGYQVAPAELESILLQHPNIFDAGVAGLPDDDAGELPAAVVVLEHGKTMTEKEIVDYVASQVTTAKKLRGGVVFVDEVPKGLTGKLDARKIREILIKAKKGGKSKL
Chain of Nuclear receptor subfamily 1 group I member 3 (Homo sapiens) (Q14994 whole entry, looked up): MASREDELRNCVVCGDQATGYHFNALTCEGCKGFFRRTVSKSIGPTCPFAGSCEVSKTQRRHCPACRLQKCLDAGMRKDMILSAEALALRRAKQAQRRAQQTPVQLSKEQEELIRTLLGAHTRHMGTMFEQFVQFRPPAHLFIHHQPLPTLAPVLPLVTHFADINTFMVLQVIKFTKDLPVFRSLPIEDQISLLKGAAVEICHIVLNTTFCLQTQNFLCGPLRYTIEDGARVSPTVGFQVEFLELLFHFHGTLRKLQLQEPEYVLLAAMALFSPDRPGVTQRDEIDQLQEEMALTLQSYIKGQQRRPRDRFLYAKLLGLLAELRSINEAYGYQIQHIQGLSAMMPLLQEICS
Chain of Thyrotropin receptor (Homo sapiens) (P16473 whole entry, looked up): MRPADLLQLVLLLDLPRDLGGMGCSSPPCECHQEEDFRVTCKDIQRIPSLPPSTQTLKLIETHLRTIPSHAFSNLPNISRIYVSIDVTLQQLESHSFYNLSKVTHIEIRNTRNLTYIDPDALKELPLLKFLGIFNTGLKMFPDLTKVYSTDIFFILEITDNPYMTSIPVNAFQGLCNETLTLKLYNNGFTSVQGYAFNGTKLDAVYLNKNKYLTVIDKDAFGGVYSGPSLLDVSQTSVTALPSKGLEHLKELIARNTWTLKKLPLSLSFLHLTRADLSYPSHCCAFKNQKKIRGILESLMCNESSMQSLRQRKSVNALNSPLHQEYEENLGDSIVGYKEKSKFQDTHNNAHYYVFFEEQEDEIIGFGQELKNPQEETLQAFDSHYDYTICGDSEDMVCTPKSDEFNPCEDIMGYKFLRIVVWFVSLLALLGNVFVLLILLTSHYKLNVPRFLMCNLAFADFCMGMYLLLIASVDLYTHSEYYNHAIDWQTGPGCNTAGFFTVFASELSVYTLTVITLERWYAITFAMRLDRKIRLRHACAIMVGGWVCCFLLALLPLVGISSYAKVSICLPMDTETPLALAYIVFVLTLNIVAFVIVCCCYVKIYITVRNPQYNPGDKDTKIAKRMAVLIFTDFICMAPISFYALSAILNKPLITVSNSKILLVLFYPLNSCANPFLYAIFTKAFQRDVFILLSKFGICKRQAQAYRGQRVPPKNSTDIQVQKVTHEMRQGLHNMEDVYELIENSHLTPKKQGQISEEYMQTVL

OCC(O)CS (centres undefined)
not listed: [13] | [14] | [15] | [16]
inactive: all other assays above

CN1Cc2c(N)cccc2C(c2ccccc2)C1 (centres undefined)
not listed: [15] | [16]
inactive: all other assays above

CCOC(=O)c1ccc(O)cc1
not listed: [13] | [14] | [15] | [16]
inactive: all other assays above

CCCCCC(C)=O
not listed: [12] | [13] | [14]
inactive: all other assays above

COC(=O)/C=C\C(=O)OC
not listed: [13] | [14]
inactive: all other assays above

OB(O)O
not listed: [13] | [14]
inactive: all other assays above

O=C1C(N(CO)C(=O)NCO)N(CO)C(=O)N1CO (centres undefined)
not listed: [13] | [14] | [15] | [16]
inactive: all other assays above

Nc1cccc(N)n1
not listed: [12] | [13] | [14] | [15] | [16]
inactive: all other assays above

CCCCCCC(=O)O
not listed: [13] | [14]
inactive: all other assays above

COc1ccccc1[N+](=O)[O-]
not listed: [12] | [13] | [14]
inactive: all other assays above
